This passage reports inhibition results from ChEMBL document CHEMBL3433997, “St. Jude Leishmania screening dataset” (2016).

One may read the inhibition as the relative decrease from the control value, in per cent.

Holding throughout (format): functional
For assay [1], the target named is Solute carrier family 2, facilitated glucose transporter member 1 (Homo sapiens) (UniProt P11166). Description: ST_JUDE_LEISH: Cytotoxicity at 2uM final concentration against transgenic Leishmania Mexicana promastigotes LmGLUT1 that are glucose transport deficient and complemented with the human glucose transporter GLUT1. Activity is measured by DNA content using SYBR green in vitro.

Assay [2] concerns the target Hexose transporter 1 (Plasmodium falciparum) (UniProt O97467). Description: ST_JUDE_LEISH: Cytotoxicity at 2uM final concentration against transgenic Leishmania Mexicana promastigotes LmPfHT that are glucose transport deficient and complemented with the Plasmodium falciparum hexose transporter. Activity is measured by DNA content using SYBR green in vitro.
The target in assay [3] is Glucose transporter (Leishmania mexicana) (UniProt O61059). The assay is described as follows: ST_JUDE_LEISH: Cytotoxicity at 2uM final concentration against transgenic Leishmania Mexicana promastigotes LmGT2 that are glucose transport deficient and complemented with the L. Mexicana glucose transporter 2. Activity is measured by DNA content using SYBR green in vitro.

Solute carrier family 2, facilitated glucose transporter member 1 (Homo sapiens), sequence (P11166 whole entry): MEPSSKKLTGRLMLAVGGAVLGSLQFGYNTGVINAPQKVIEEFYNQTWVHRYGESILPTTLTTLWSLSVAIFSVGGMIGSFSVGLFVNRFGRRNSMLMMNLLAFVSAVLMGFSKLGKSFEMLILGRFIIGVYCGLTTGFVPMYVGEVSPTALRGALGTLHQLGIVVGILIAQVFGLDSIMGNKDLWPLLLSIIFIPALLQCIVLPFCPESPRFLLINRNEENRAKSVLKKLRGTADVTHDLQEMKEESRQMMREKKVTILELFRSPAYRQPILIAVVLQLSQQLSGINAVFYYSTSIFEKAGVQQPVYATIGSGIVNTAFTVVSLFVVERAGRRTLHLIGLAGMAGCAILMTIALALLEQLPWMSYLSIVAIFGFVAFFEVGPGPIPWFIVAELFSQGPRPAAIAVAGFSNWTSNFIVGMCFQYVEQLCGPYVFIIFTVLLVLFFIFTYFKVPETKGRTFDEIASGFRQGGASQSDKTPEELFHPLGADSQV

Take `CN1CCN(c2ccc(CNc3ccc4ncc(-c5ccc(OC(F)(F)F)cc5)n4n3)cc2)CC1`: the inhibition was -2.29% in assay [1], -1.23% in assay [2] and -1.25% in assay [3].
On to `Cc1ccccc1C1CCN(C2CCC(NC(=O)/C=C/c3ccc(F)cc3)CC2)CC1` (stereo unspecified), for which the inhibition is -1.42% in assay [1], -0.14% in assay [2] and 0.53% in assay [3].
In the same order, the values of `N=C1SC(=Cc2cn[nH]c2-c2ccc(F)cc2)C(=O)N1c1nccs1` are 0.88%, 2.1% and 1.17%.
For `CCOP(=O)(OCC)c1ccc(OC)c(-c2ccc[nH]2)c1`, in that order: 4.52%, 2.22% and 1.77%.
For `COc1c(C)cc(I)cc1CNCCCNc1cc(=O)c2ccccc2[nH]1`, in that order: 0.43%, -0.66% and -0.84%.
Regarding `COc1cc(C2NCC3(CCOCC3)c3cc4c(cc32)OCCO4)cc(OC)c1OC` (stereo unspecified), the inhibition in assay [1] was 10.2%; in assay [2], 6.69%; in assay [3], 7.63%.
For `COc1ccc(-c2cccc(NC(=O)c3ccc(Cl)cc3)c2)cc1CN1CCC(O)CC1`, in that order: 5.4%, 0.09% and 1.8%.
As to `Fc1ccc2[nH]c(-c3ccc(-c4cccc(CN5CCC(CCN6CCCCC6)CC5)c4)cc3)nc2c1`, the inhibition in assay [1] is 2.93%; in assay [2] it was 1.77%; in assay [3], 0.37%.
Regarding `Cc1cc2nc(-c3ccc(OCC(=O)NCc4cccc(C(F)(F)F)c4)cc3)[nH]c2cc1C`, the inhibition in assay [1] is -2.75%; in assay [2], -1.2%; in assay [3], -1.65%.
In the same order, the values of `Cc1cc(N[C@@H](Cc2ccccc2)C(=O)NC2CCCC2)nc(NCCc2ccc(F)cc2)n1` are 5.06%, 5.18% and -0.53%.
In the same order, the values of `CC(C)(CNC(=O)C1CCN(Cc2ccoc2)CC1)c1nc(-c2ccc(Cl)c(O)c2)c(-c2ccncc2)[nH]1` are -1.41%, 0.07% and -2.68%.
In the same order, the values of `CCCCNC(=O)c1[nH]c2c(NC(=O)COc3ccccc3)cccc2c1-c1cccc(NC(=O)C(N)CO)c1` (stereo unspecified) are 10.1%, 9.02% and 7.27%.
